Calb FLC = C. albicans growth inhibition with fluconazole, primary screen, CaCi-2 strain, Alamar Blue fluorescence | C. albicans CaCi-2 (fluconazole-resistant clinical isolate) + fluconazole, 48 h | growth inhibition, % (no concentration beside the values) | 0.57% of 300,000 active | AID 1979, 2009;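 active = growth inhibition above about 58% in most replicates, limit read from the data, passing the limit was not always enough; inconclusive = exactly half the replicates above a set limit; inactive = most replicates below a set limit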;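 note: all wells also contain fluconazole at 8 µg/ml as a sub-toxic cotreatment; 0% = median of DMSO wells and 100% = median of geldanamycin control wells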
PP5 inh = PP5 phosphatase inhibitors, primary screen, biochemical, fluorescence | inhibition, % at 6.7 µM | purified PP5c, OMFP substrate fluorescence | 0.18% of 320,000 active | Serine/threonine-protein phosphatase 5 (Homo sapiens), P53041;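 active = inhibition above the campaign's mean inhibition across all tested compounds plus 3 SD, cut at about 9.5% in these data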;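 note: 0% = DMSO only and 100% = 100 µM cantharidin control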
PP1 counter = PP1-alpha phosphatase inhibitors, primary screen, counter-screen for PP5 inhibitor project, biochemical, fluorescence, OMFP substrate, single point; Serine/threonine-protein phosphatase PP1-alpha catalytic subunit (Homo sapiens), P62136; purified PP1alpha; inhibition, % at 6.7 µM; 0.9% of 320,000 active; AID 2235, 2010;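 active = inhibition above the mean inhibition of all tested compounds plus 3 SD, computed separately for each screening campaign, cut at about 15% in these data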
Target sequence (P62136 whole entry, looked up): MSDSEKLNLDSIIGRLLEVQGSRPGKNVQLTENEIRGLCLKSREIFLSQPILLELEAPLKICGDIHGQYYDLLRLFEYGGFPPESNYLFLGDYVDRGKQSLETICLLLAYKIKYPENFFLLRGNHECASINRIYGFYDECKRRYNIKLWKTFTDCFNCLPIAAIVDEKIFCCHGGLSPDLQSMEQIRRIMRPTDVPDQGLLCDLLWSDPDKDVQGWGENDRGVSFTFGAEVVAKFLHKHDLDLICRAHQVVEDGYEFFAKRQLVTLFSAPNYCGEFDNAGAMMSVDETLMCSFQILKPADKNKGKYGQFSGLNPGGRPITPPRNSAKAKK
CSC inhib = cancer stem cell viability inhibitors, primary screen, luminescence | inhibition, % at 7.5 µM | 1.1% of 300,000 active | cancer stem cell-like cells viability; in the data active = inhibition above about 75%; inconclusive = no clear call, values can overlap the other calls; tested in HMLE shEcad cells
ALR inh = inhibitors of human ALR sulfhydryl oxidase, primary screen, biochemical, H2O2 detection, HRP-luminol luminescence, single point; purified ALR, DTT oxidation; FAD-linked sulfhydryl oxidase ALR (Homo sapiens), P55789; inhibition, % (concentration not given with the values); AID 485317, 2010; 3.8% of 290,000 active;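 active = mean replicate inhibition above about 79%, with every replicate also reaching it, limit read from the data; inconclusive = only one of the two criteria met; inactive = mean below limit and not every replicate reaching it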
Target sequence (P55789 whole entry, looked up): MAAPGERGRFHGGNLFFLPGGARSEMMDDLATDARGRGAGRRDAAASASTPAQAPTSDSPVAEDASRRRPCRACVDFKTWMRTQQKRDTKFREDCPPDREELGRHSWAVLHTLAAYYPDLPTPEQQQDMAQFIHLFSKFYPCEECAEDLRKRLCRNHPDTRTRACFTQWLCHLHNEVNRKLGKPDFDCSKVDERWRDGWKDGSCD
Starred values were filed as active, the others as inactive; u = inconclusive; x = no result shown; + = active, no number. An excerpt weighted towards active compounds, which were near 5.4% of everything screened.

SMILES	Calb FLC	PP5 inh	PP1 counter	CSC inhib	ALR inh
CC12CN3CC(C)(CN(C1)C3c1cc(Br)ccc1O)C2=O (stereo not drawn)	7	-2	10	17	-1
Cn1c(/C(C#N)=C/c2ccc(O)cc2)nc2ccccc21	1	2	0	7	99*
Cc1ccc(NC2CCCN(C(=O)CCN3CCCCO3)C2)cc1C (stereo not drawn)	2	2	-3	-9	98*
COc1cc(/C=N/NC(=O)CCN2CCCCC2)ccc1O	-6	0	-5	-8	99*
COc1ccc(C=C2C(=O)OC(C)(C)OC2=O)cc1OC	-13	1	-2	-4	x
Cc1ccc(CN2CCSc3ccc(C(=O)NCc4ccccn4)cc32)cc1	u	3	1	41	98*
Cc1cccn2cc(-c3cccc(S(=O)(=O)N4CCOCC4)c3)nc12	1	0	4	-9	96*
COc1ccccc1CNCc1cc(Br)ccc1OC	-36	4	0	3	-1
CCN(CC)CCNC(=O)CS(=O)Cc1nc(-c2ccc(Cl)cc2)oc1C (stereo not drawn)	1	-1	0	4	99*
C#CCOCCOCCOCCNc1nc(N2CCN(C(=O)CCCCCCCCCCNC(=O)[C@H]([C@@H](C)CC)n3cc(CCCCN=C(N)N)nn3)CC2)nc(N2CCN(C(=O)CCCCCCCCCCNC(=O)[C@H](CCCN=C(N)N)n3cc(C[C@@H](C)CC)nn3)CC2)n1	x	9.8*	68*	88*	-20
COc1ccc(C(C[N+](=O)[O-])c2c(-c3ccccc3)cc3ccccn23)cc1OC (stereo not drawn)	11	1	7	10	9
N#C/C(=C\c1ccc([N+](=O)[O-])cc1)C(=O)Nc1ccccc1O	14	1	1	-38	86*
O=C(Nc1ccc2c(c1)CCC2)c1cccc(F)c1	2	3	-2	8	0
Cc1ccc(C)c(NC(=O)C2CC3CCC2C3)c1 (stereo not drawn)	-2	2	0	-8	1
O=C(CSc1nncn1-c1ccccc1)Nc1ccc(N2CCOCC2)cc1	-4	2	-3	-12	99*
CCCOC(=O)c1ccc(NC(=O)CCC(=O)OCC)cc1	5	-5	-1	x	-4
COc1ccc(CCSc2nnc(C3CCCCC3)n2N)cc1	-3	0	0	-9	96*
CCOC(=O)Cn1c(=O)oc2cc(S(=O)(=O)N(CCN(C)C)Cc3ccccc3)ccc21	5	0	3	-3	1
O=C(CCCCCN1C(=O)c2ccccc2C1=O)Nc1ccccc1	-8	0	-2	-19	-4
COc1ccc(N(CC(=O)Nc2ccc3c(c2)OCO3)S(=O)(=O)c2ccc(C)cc2)cc1OC	3	-1	-5	-3	-4
Cc1ccc(SCC(=O)Nc2cc([N+](=O)[O-])ccc2O)cc1	87*	0	5	-9	8
CCOc1ccc2c(c1)C(C)=CC(C)(C)N2C(=O)Nc1ccccc1F	31	-1	2	0	-86
C=CCC[C@H](Cc1ccc(F)cc1)C(=O)OC[C@@H](Cc1c[nH]c2ccccc12)NC(=O)[C@H](CC=C)CC(=O)N(CCO)Cc1ccccc1	x	x	x	92*	3
CCc1ccc(NC(=O)NNC(=O)c2ccc3ccccc3c2O)cc1	68	x	x	5	-3
Cc1nnsc1C(=O)NNc1c(Cl)cccc1Cl	2	3	-3	23	98*
SMILES	Calb FLC	PP5 inh	PP1 counter	CSC inhib	ALR inh
Oc1ccc(-c2nnc(Nc3cccc(O)c3)c3ccccc23)cc1	-2	2	2	-3	98*
COCCn1cnc2c(c1=O)c1nc3ccccc3nc1n2/N=C/c1cccc(OC)c1	23	0	-7	18	x
COc1ccc(C(=O)NC(=C(Cl)Cl)S(=O)(=O)c2ccc(C)cc2)cc1	2	-1	-7	3	1
C#CCOCCOCCOCCNc1nc(N2CCOCC2)nc(N2CCN(C(=O)[C@H]([C@@H](C)CC)n3cc(CCCN=C(N)N)nn3)CC2)n1	-11	3	2	2	-3
CCOCCCNC(=O)/C(C#N)=C/c1ccc([N+](=O)[O-])o1	2	1	-3	+	-116
Cc1cccc(NC(=S)N(Cc2ccc(Br)cc2)Cc2ccc(C(=O)O)cc2)c1	14	3	3	-2	63
Cc1ccc(NC2=CC(=O)CC(c3ccco3)C2)c(N)c1 (stereo not drawn)	u	-2	1	2	98*
Cc1ccc(C(C)C)c(OCC(O)CNC2CCCC2)c1 (stereo not drawn)	-32	-1	-1	-17	-15
COc1ccc2nc(C)cc(Nc3ccc(N4CCOCC4)cc3)c2c1	-14	0	3	x	16
O=C(Nc1ccc2c(c1)OCCO2)C1CCN(C(=O)c2ccc(Br)cc2)CC1	49	-2	-3	-11	-1
Cc1oc(-c2ccc(Cl)cc2)nc1CS(=O)CC(=O)NCCN1CCCCCC1 (stereo not drawn)	16	-1	1	11	99*
N#CC1=C(N)NC(=S)C(C(N)=O)C1c1ccc(Cl)cc1Cl (stereo not drawn)	-2	-3	3	0	24
CC(C)(C)OC(=O)N1CCC(C(=O)N[C@H](C(=O)O)c2ccccc2)(c2ccccc2)CC1	-8	3	9	1	-7
O=C(NCC1CCCN(C(=O)c2cc(Cl)ccc2F)C1)c1ccc(F)cc1 (stereo not drawn)	0	-1	1	21	0
COc1ccc(NC(=O)COC(=O)C2CC3C=CC2C3)cc1 (stereo not drawn)	-9	-1	-4	1	5
COc1ccc(N2Nc3n[nH]c(N)c3N2)cc1	30	2	-6	-7	99*
Nc1ccccc1NC1=CC(=O)CC(c2ccco2)C1 (stereo not drawn)	u	4	1	x	84*
CCn1c(SCC(=O)Nc2ccc3c(c2)OCO3)nnc1C1CC1	2	2	1	-8	-6
COc1ccc(OC)c(C2C(C#N)=C(N)Oc3cc(N)ccc32)c1 (stereo not drawn)	u	-1	-2	-9	99*
CCN(CC)c1ccc(CNc2ccc3c(c2)ncn3C(C)(C)C)cc1	1	1	1	-3	99*
NNC(=O)CCC(=O)Nc1ccccc1	-3	0	-5	-10	-6
Oc1ccc(/C=N/Nc2ccc(Cl)nn2)cc1O	x	2	-4	12	99*
CCc1nc(SCC(=O)Nc2ccccc2OC)c2c(C)c(C)sc2n1	30	1	4	27	1
Cn1c(=O)c(C(=O)NNC(=O)c2ccccc2Cl)c(O)c2ccccc21	-8	-4	8	17	x
Cc1ccn2c(NC3CCCC3)c(-c3ccsc3)nc2c1	-11	2	-1	8	89*
NC(=O)C1CCN(c2nc(-c3cc4ccccc4o3)cs2)CC1	x	x	x	x	-9
Cc1ccc(C)c(SCC(=O)N(C)CC(=O)Nc2ccc(N3CCOCC3)cc2)c1	x	1	2	3	98*
C=CCc1c(C)nc(-c2ccccc2)nc1Nc1ccc(O)cc1	-4	2	-2	16	99*

Screening results (PubChem)
